# Laboratory results: PubChem BioAssay (NCI)
# This is part of a sample that, as a whole, favours compounds with a hit. Of some 83,000 tested, about 20% had one in any assay.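 Assay: single dose, 48 h. Readout: percent growth (0 = no net growth; negative = cell death). Active: <10.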 Unmarked numbers belong to inactive results. Calls of active or inactive are those of the source.
# How the values were obtained:
# Assay in all cases: NCI-60 one-dose screen, 48 h (100 = growth as untreated, 0 = no growth, -100 = all killed)
# Conditions in all cases: 10 µM unless noted
# EKVX NSCLC = tested on: EKVX NSCLC
# SN12C renal = tested on: SN12C renal
# UO-31 renal = tested on: UO-31 renal
# ACHN renal = tested on: ACHN renal
# CCRF-CEM leukemia = tested on: CCRF-CEM leukemia
# MOLT-4 leukemia = tested on: MOLT-4 leukemia
# SR leukemia = tested on: SR leukemia
# RPMI-8226 leukemia = tested on: RPMI-8226 leukemia
# OVCAR-8 ovarian = tested on: OVCAR-8 ovarian
# OVCAR-5 ovarian = tested on: OVCAR-5 ovarian
# OVCAR-4 ovarian = tested on: OVCAR-4 ovarian
# SK-OV-3 ovarian = tested on: SK-OV-3 ovarian
# IGROV1 ovarian = tested on: IGROV1 ovarian
# HS 578T breast = tested on: HS 578T breast
# NCI/ADR-RES ovarian = tested on: NCI/ADR-RES ovarian
# T-47D breast = tested on: T-47D breast
# A498 renal = tested on: A498 renal
# OVCAR-3 ovarian = tested on: OVCAR-3 ovarian
# CAKI-1 renal = tested on: CAKI-1 renal
Compound,growth (EKVX NSCLC),growth (SN12C renal),growth (UO-31 renal),growth (ACHN renal),growth (CCRF-CEM leukemia),growth (MOLT-4 leukemia),growth (SR leukemia),growth (RPMI-8226 leukemia),growth (OVCAR-8 ovarian),growth (OVCAR-5 ovarian),growth (OVCAR-4 ovarian),growth (SK-OV-3 ovarian),growth (IGROV1 ovarian),growth (HS 578T breast),growth (NCI/ADR-RES ovarian),growth (T-47D breast),growth (A498 renal),growth (OVCAR-3 ovarian),growth (CAKI-1 renal)
O=C1NC(=C(Cl)Cl)/C(=N/S(=O)(=O)N2CCCCC2CC2(C(F)(F)F)N=N2)N1 (centres undefined),59.2%,95.8%,18.2%,-48.9% (active),4.21% (active),-9.34% (active),-33.4% (active),-6.5% (active),17.6%,91.1%,-10.2% (active),136%,-0.053% (active),52.2%,63.4%,65.7%,,,
COc1cc2nc(-c3ccc(C)cc3)cc(OCCCNCC3CCCO3)c2cc1OC (centres undefined),73.4%,57.3%,72%,65.7%,73.4%,71.9%,41.1%,,46.8%,56.7%,89.8%,113%,49.1%,84.3%,54.8%,66%,46.9%,101%,
c1ccc2c(NCCCN3CCOCC3)c3oc4ccccc4c3nc2c1,-19.6% (active),3.3% (active),-79.6% (active),-9% (active),12%,-4.43% (active),-12.1% (active),-14.4% (active),-71.7% (active),1.26% (active),7.86% (active),-9.67% (active),-16.7% (active),5.28% (active),7.98% (active),21.1%,-86.9% (active),,
NC(=O)c1c(NC(=O)c2ccc(C3CCCCC3)cc2)sc2c1CCC(=O)C2,14.2%,23.7%,11.6%,4.68% (active),9.82% (active),11.3%,5.25% (active),-15% (active),,23.4%,-0.0254% (active),,24.7%,35.4%,,-5.15% (active),67.6%,22.4%,
Clc1ccc2c(NCCCn3ccnc3)c3oc4ccc(Cl)cc4c3nc2c1,46.7%,79.3%,44%,44.4%,57.2%,77%,-11.2% (active),,71.9%,86.7%,95.7%,83.4%,58.9%,91.1%,74.1%,78.2%,45.9%,98.8%,
N#Cc1nc(-c2ccccc2)oc1S(=O)(=O)N1CCCCC1,76.1%,62.5%,-82.2% (active),-93.4% (active),4.27% (active),0.441% (active),,64.6%,89.9%,102%,101%,132%,19.9%,106%,99.3%,49.9%,89.9%,,
COc1ccc(-n2c(SCC(=O)Nc3ccc(-c4nc5ccccc5[nH]4)cc3)nc3ccccc3c2=O)cc1,53.1%,62.3%,73.5%,54%,25.7%,25.7%,-4.97% (active),,20.9%,68.5%,-33.7% (active),136%,17.5%,28.7%,32.5%,-51.8% (active),,-34.8% (active),
CN(C)CCCOc1c2ccc(Cl)cc2nc2c1oc1ccccc12,-41.6% (active),18%,-51.9% (active),-6.02% (active),,-17% (active),-34.2% (active),-22.1% (active),-17.8% (active),4.62% (active),1.72% (active),-8.76% (active),-8.93% (active),5.22% (active),3.15% (active),13.5%,-91.8% (active),,
COC(=O)C(Cc1ccccc1)NS(=O)(=O)/N=C1\NC(=O)NC1=C(Cl)Cl (centres undefined),104%,96.8%,81.3%,98.1%,,79.3%,82.9%,4.3% (active),102%,115%,112%,108%,101%,100%,106%,68.4%,,110%,100%
N#Cc1c(-c2ccc(Cl)cc2)nc2c(-c3ccccc3)c(Nc3ccccc3)nn2c1N,60.6%,77.5%,34.8%,11%,67.9%,61%,36.9%,54.1%,48.6%,,-7.41% (active),42.7%,56.4%,37.3%,38.9%,52.9%,,,35.1%
Clc1ccc2c(NCCCN3CCOCC3)c3oc4ccc(Cl)cc4c3nc2c1,65.3%,40%,32.2%,12.1%,48.9%,15.4%,1.24% (active),67.8%,35.6%,47.4%,87.4%,89.3%,42.9%,84%,42.5%,91.4%,49.7%,104%,
Clc1ccc2oc3c(NCCCn4ccnc4)c4ccccc4nc3c2c1,73.8%,38.4%,30%,9.12% (active),,7.69% (active),-5.22% (active),37.6%,43.4%,50.1%,63%,93.9%,36.5%,61.7%,41.2%,88.9%,14.3%,76.7%,
O=C(CN1C(=O)/C(=C/c2ccccc2)SC1=S)N1CCOCC1,96.3%,94.7%,71.4%,77.9%,,99.1%,85.8%,89.6%,102%,97.6%,109%,95.4%,97.4%,106%,106%,77.9%,112%,115%,
[Cl][Ru].c1ccc(-c2cc(-c3ccccn3)nc(-c3ccccn3)c2)cc1.c1ccc(-c2ccnc3c2ccc2c(-c4ccccc4)ccnc23)cc1,25.9%,-22.5% (active),63.9%,6% (active),0.187% (active),-16.8% (active),-40.3% (active),-41.8% (active),,18.3%,15.6%,-12.1% (active),-59.2% (active),-15.1% (active),93.7%,-11.4% (active),-20.2% (active),,
O=C1Nc2cc(Cl)ccc2/C1=C\c1ccc(OCc2ccc([N+](=O)[O-])cc2)cc1,82.5%,79.5%,50.7%,43%,,97.4%,87.5%,,78.8%,93.3%,43.6%,98%,64.5%,60.9%,73.3%,51.9%,81%,,
CCN1C(=S)N(c2ccccc2)C2NC(=O)N(/N=C/C=C/c3ccccc3OC)C21 (centres undefined),89.7%,87.5%,90.4%,80.1%,,101%,40.9%,92.6%,73.1%,97.7%,81.1%,115%,92.1%,78.7%,99.4%,93.3%,95%,93.9%,
O=C(N/N=C/c1ccc[nH]1)c1[nH]c2ccc(Br)cc2c1-c1ccccc1,24.4%,28.7%,12.3%,12.2%,5.27% (active),5.94% (active),1.89% (active),,13%,,33.2%,36.7%,8.52% (active),29.5%,14.8%,14.1%,,22.2%,21.2%
